{"source": "PubChem BioAssay AID2391", "about": "(Southern Research Specialized Biocontainment Screening …, 2010)", "note": "“And” between values parts separate entries of the source, which are not always exact repeats. Equal entries are not always repeated. Hit rate of the full screen: of about 310,000 compounds, about 410 (0.13%) were called active. Not shown: some 2% with an inconclusive outcome. The list is a sample of the results. Results with a measured potency or affinity are listed apart. Unmarked numbers belong to inactive results. No rule for the calls is given here.", "data": [{"test": "inhibition of RSV-induced cytopathic effect – HEp-2 cells, primary 10 µM value included (AID 2391)", "settings": "at 10 µM, stronger effect = higher value", "values": [{"smiles": "COc1ccccc1C(=O)N(Cc1nc(-c2ccc(Cl)cc2)no1)C(C)C", "CPE inhibition": "2.22%"}, {"smiles": "COc1ccc(Cl)cc1C(=O)N(Cc1nc(-c2cccc(C)c2)no1)C(C)C", "CPE inhibition": "10.2%"}, {"smiles": "CC(C)NS(=O)(=O)c1ccc(CCC(=O)N2CCCC2)cc1", "CPE inhibition": "1.63%"}, {"smiles": "CCC1CCCCN1C(=O)c1ccc2nc(Cc3ccc(OC)cc3)oc2c1", "note": "(centres undefined)", "CPE inhibition": "20.7%"}, {"smiles": "Cc1cccc(NC(=O)CNC(=O)CN2C(=O)NC3(CCCCC3C)C2=O)c1C", "note": "(centres undefined)", "CPE inhibition": "-0.96%"}, {"smiles": "CC1CCCCC12NC(=O)N(CC(=O)Nc1ccccc1-c1ccccc1)C2=O", "note": "(centres undefined)", "CPE inhibition": "-0.96%"}, {"smiles": "COc1ccc(C(=O)NCc2cc(C)nc3ccccc23)cc1OC", "CPE inhibition": "19%"}, {"smiles": "CCOCCCNC(=O)C1CCN(Cc2cccc(OCc3ccccc3)c2)CC1", "CPE inhibition": "-0.9%"}, {"smiles": "CCOC(=O)Cn1nnnc1C(C(C)C)N(Cc1cc2c(C)cc(C)cc2[nH]c1=O)C1CCCC1", "note": "(centres undefined)", "CPE inhibition": "9.34%"}, {"smiles": "CCOC(=O)Cn1nnnc1C(CC)N(Cc1cc2ccc(C)cc2[nH]c1=O)C1CCCC1", "note": "(centres undefined)", "CPE inhibition": "0%"}, {"smiles": "CN(Cc1ccccc1)C(=O)CN1C(=O)c2ccc([N+](=O)[O-])cc2C1=O", "CPE inhibition": "1.1%"}, {"smiles": "N#CCCN(CCC#N)C(=O)COc1ccc(Cl)cc1Cl", "CPE inhibition": "2.86%"}, {"smiles": "CC(=O)Nc1ccc(NC(=O)COc2ccc(Cl)cc2Cl)cc1", "CPE inhibition": "5.13%"}, {"smiles": "COc1ccc(NC(=O)Nc2ccc3c(c2)CCC3)c(OC)c1", "CPE inhibition": "3.19%"}, {"smiles": "CCOc1ccccc1NC(=O)Nc1ccc2c(c1)CCC2", "CPE inhibition": "7.85%"}, {"smiles": "O=C(CCl)NC1CCCc2ccccc21", "note": "(centres undefined)", "CPE inhibition": "-0.24%"}, {"smiles": "COc1cc(C(=O)NCCC(=O)NC2CCCc3ccccc32)cc(OC)c1OC", "note": "(centres undefined)", "CPE inhibition": "0.19%"}, {"smiles": "O=C(NC1CCCc2ccccc21)c1ccc(Br)cc1", "note": "(centres undefined)", "CPE inhibition": "6.09%"}, {"smiles": "O=C(Cc1ccc(Br)cc1)NC1CCCc2ccccc21", "note": "(centres undefined)", "CPE inhibition": "2.96%"}, {"smiles": "O=c1c2ccccc2ncn1Cc1ccc(Cl)c(Cl)c1", "CPE inhibition": "3.3%"}, {"smiles": "Cc1cc(C)[n+]2n1C(=O)C(c1ccccc1)=C2[O-]", "CPE inhibition": "3.89% and 3.76%"}, {"smiles": "Nc1ccccc1SCC1CSc2nc3ccccc3c(=O)n21", "note": "(centres undefined)", "CPE inhibition": "2.42%"}, {"smiles": "O=c1c2ccccc2nc2n1C(CSc1ccc(F)cc1)CS2", "note": "(centres undefined)", "CPE inhibition": "2.75%"}, {"smiles": "O=c1c2ccccc2nc2n1C(CSc1ccccc1)CS2", "note": "(centres undefined)", "CPE inhibition": "1.34%"}, {"smiles": "O=c1c2ccccc2nc2n1C(CSCc1ccc(Cl)cc1Cl)CS2", "note": "(centres undefined)", "CPE inhibition": "5.16%"}, {"smiles": "COc1cccc(SCC2CSc3nc4ccccc4c(=O)n32)c1", "note": "(centres undefined)", "CPE inhibition": "7.09%"}, {"smiles": "O=C(Nc1ccccc1SCC1CSc2nc3ccccc3c(=O)n21)c1ccccc1", "note": "(centres undefined)", "CPE inhibition": "2.48%"}, {"smiles": "O=C(OC(C(=O)NC1CCCC1)c1ccccc1F)c1ccco1", "note": "(centres undefined)", "CPE inhibition": "0.45%"}, {"smiles": "Nc1cc(=O)[nH]c(SCC(=O)N2N=C(c3ccc(Cl)cc3)CC2c2ccco2)n1", "note": "(centres undefined)", "CPE inhibition": "7.31%"}, {"smiles": "CCn1c(=O)n(CC(=O)Nc2ccc(F)cc2)c(=O)c2ccccc21", "CPE inhibition": "2.36%"}, {"smiles": "CC(=O)OC[C@H]1O[C@@H](Sc2cccc3cccnc23)[C@H](OC(C)=O)[C@@H](OC(C)=O)[C@@H]1OC(C)=O", "CPE inhibition": "1.39%"}, {"smiles": "O=C(NC1CC2CCCC(C1)N2C(=O)Nc1ccccc1)C1CC1", "note": "(centres undefined)", "CPE inhibition": "1.59%"}, {"smiles": "O=C(COC(=O)/C=C/c1ccc(C(F)(F)F)cc1)NCC1CCCO1", "note": "(centres undefined)", "CPE inhibition": "-1.68%"}, {"smiles": "Cc1sc2nc3c(C(=O)N4CCCC4)cc(C(=O)c4ccccc4O)cn3c(=O)c2c1C", "CPE inhibition": "1.18%"}, {"smiles": "CCOC(=O)c1sc2nc3c(SCC(=O)O)cc(C(=O)c4ccccc4O)cn3c(=O)c2c1C", "CPE inhibition": "11.9%"}, {"smiles": "O=C(Nc1ccncc1)c1c(Cl)cccc1Cl", "CPE inhibition": "0%"}, {"smiles": "Cc1c(C)c2c(OCC(=O)N3CCC[C@H]3C(=O)O)cc3c(c2oc1=O)CCC(C)(C)O3", "CPE inhibition": "0.96%"}, {"smiles": "O=C(Nc1ccc(Cl)c(C(F)(F)F)c1)[C@@H]1CC=C[C@@H]2CCN(Cc3ccc(Cl)c(Cl)c3)C(=O)[C@@H]21", "CPE inhibition": "7.28%"}, {"smiles": "O=C(Nc1ccc(Cl)c(C(F)(F)F)c1)[C@@H]1CC=C[C@@H]2CCN(Cc3ccccc3)C(=O)[C@@H]21", "CPE inhibition": "2.53%"}, {"smiles": "COc1ccc(OC)c(Nc2nc3nonc3nc2N2CCCCC2)c1", "CPE inhibition": "1.59%"}, {"smiles": "O=C(Cc1cccc2ccccc12)Nc1ccc(O)cc1C(=O)O", "CPE inhibition": "2.4%"}, {"smiles": "COc1ccccc1NC(=O)COc1ccc2ccccc2c1", "CPE inhibition": "4.1%"}, {"smiles": "COc1cc(NC(=O)CCCOc2ccc(Cl)cc2Cl)c(C(=O)O)cc1OC", "CPE inhibition": "6.77%"}, {"smiles": "O=C(CCCOc1ccc(Cl)cc1Cl)Nc1ccc(O)cc1C(=O)O", "CPE inhibition": "0.3%"}]}]}
